Measurements published in paper PMC4552634, “A New Set of Chemical Starting Points with Plasmodium falciparum Transmission-Blocking Potential for Antimalarial Drug Discovery” (PLoS ONE, 2015).
Where two headings read alike, the source gives them in different places. Hit rate of the full screen: of about 13,000 compounds, about 3,200 (25%) showed an effect of 50% or more. The list shows a part of the results.

System: P. falciparum stage V gametocytes
Set-up: BacTiter-Glo ATP luminescence viability of purified stage V gametocytes in 384-well plates, per cent inhibition versus DMSO
Details: 48 h, 5 µM, inhibitor

Row | SMILES | % Inhibition [%] | % Inhibition (% Inhibition) [%]
1 | O=C(Nc1ccc(C(F)(F)F)cc1)NC1CCN(c2ccnc3cc(Cl)ccc23)C1 (stereo not drawn) [TCMDC-133405] | -22.97 | 
2 | CC(=O)Nc1cccc(C(=O)Nc2ccc(-c3cccc(-c4nc5ccc(F)cc5[nH]4)c3)cc2)c1 [TCMDC-132135] | -4.902 | 
3 | CCOC(=O)c1nc2ccc(SC3CCCCC3)cn2c1Br [TCMDC-138030] | 0.4377 | 
4 | CC(C)(C)c1ccc(CN2CCC(CNC(=O)c3cc(-c4ccccc4C(F)(F)F)cs3)C2)cc1 (stereo not shown) [TCMDC-134441] | 105.6 | 
5 | Cc1cnc(-c2cccc(C(=O)NC3CCC(CCN4CCc5ccc(C#N)cc5CC4)CC3)c2)[nH]1 (stereo not shown) [TCMDC-139842] | -56.62 | 
6 | CC(CCc1ccc(OCc2ccccc2)cc1)NCC(O)c1ccccc1 (stereo not shown) [TCMDC-131472] | 8.257 | 
7 | Cc1cccc2nc(-c3ccc(-c4cccc(NC(=O)NCc5cccc(F)c5)c4)s3)[nH]c12 [TCMDC-133285] | -13.08 | 
8 | CCN(CC)CCOc1ccc(C(O)(C#CC(O)(c2ccc(C)cc2)c2ccc(OCCN(CC)CC)cc2)c2ccc(C)cc2)cc1 (stereo not drawn) [TCMDC-137198] | 113 | 
9 | CC(=O)N1CCN(c2ccc(NC(=O)c3oc(-c4ccccc4)nc3C(F)(F)F)cn2)CC1 [TCMDC-135142] | -12.47 | 
10 | NC(=O)COc1c(C2CCN(CCCCNC(=O)c3ccc(-c4ccc(Cl)cc4)c(O)c3)CC2)ccc2c1CCCC2 [TCMDC-133379] | 84.67 | 
11 | CCCCN(CCCC)CCCN(CCCN(CCCC)CCCC)c1cc(C)nc(Nc2ccc3cc(Br)ccc3c2)n1 [TCMDC-138005] | 117 | 
12 | CC[C@H](C)CNC(=O)c1cncc(-c2ccc(CNCCOc3ccccc3)cc2)c1 [TCMDC-134239] | -0.3321 | 
13 | CCCCCCNC(=O)C1Cc2c([nH]c3ccccc23)C2(CCN(CCc3ccccc3)CC2)N1 (stereo not drawn) [TCMDC-141085] | -57.94 | 
14 | CCCCCCOc1ccc(C(=O)N[C@H]2CCN(CCCCCNC(=O)/C=C/c3ccc(Cl)c(Cl)c3)C2)cc1 [TCMDC-139564] | 40.4 | 
15 | Cc1cc(CNCCCCCCCNCc2cccc([N+](=O)[O-])c2)ccc1O [TCMDC-140416] | 12.73 | 
16 | O=C(/C=C/c1ccc(Cl)c(Cl)c1)N1CCC(CN2C3CCC2CC(c2c[nH]c4ccccc24)C3)CC1 (stereo not drawn) [TCMDC-139814] | 116.4 | 
17 | NC1CCCN(Cc2ccc(-c3ccc(-c4nc5ccc(F)cc5[nH]4)s3)cc2)C1 (stereo not drawn) [TCMDC-133856] | 57.48 | 
18 | O=C1COc2ccccc2N1C/C=C(\CN1CCC(c2ccccc2)CC1)c1cc(Cl)cc(Cl)c1 [TCMDC-134528] | -40.54 | 
19 | CCOc1cc(C(=O)NCc2cccc(C(F)(F)F)c2)ccc1-c1nc2ccc(Cl)cc2[nH]1 [TCMDC-140902] | 11.85 | 
20 | COC(=O)c1ccc(CC(C)NCC(O)c2ccc(F)c(Cl)c2)cc1 (stereo not drawn) [TCMDC-131517] | 4.686 | 
21 | CC(C)(C)c1cc(Cn2ccnc2)cc(C(C)(C)C)c1O [TCMDC-131317] | -23.04 | 
22 | NC(=O)CN1CC=C(c2c[nH]c3ccc(Br)cc23)CC1 [TCMDC-131969] | -24.55 | 
23 | COc1ccc2ncc(F)c(CCN3CCC(NCc4cc(Br)c5c(c4)OCCO5)CC3)c2n1 [TCMDC-136211] | 30.05 | 

Row | SMILES | % Inhibition [%] | % Inhibition (% Inhibition) [%]
24 | CNC(=O)c1[nH]c(-c2ccccc2)nc1NC(C)=O [TCMDC-131315] | -0.1444 | 
25 | COc1ccc(CNC2Cc3ccccc3C2)cc1-c1ccc(S(=O)(=O)NCc2ccccc2)s1 [TCMDC-132252] | 67.04 | 
26 | Cc1ccc(CN2CCN(c3cc4c(cc3Cl)CCN4C(=O)Cc3ccc(NC(=O)c4ccc(C(F)(F)F)cc4)cc3)CC2)cc1 [TCMDC-139509] | 28.44 | 
27 | COC(=O)Cc1ccc(N)c2ccccc12 [TCMDC-139173] | -43.46 | 
28 | CCn1cc(CN2CCCC(C(=O)Nc3ccc(-c4nc5ccccc5[nH]4)cc3)C2)cn1 (stereo not drawn) [TCMDC-124674] | -65.71 | 
29 | CC(Cc1ccc(C(=O)OCCOC(=O)c2ccc(CC(C)NCC(O)c3cccc(C(F)(F)F)c3)cc2)cc1)NCC(O)c1cccc(C(F)(F)F)c1 (stereo not drawn) [TCMDC-131544] | 75.47 | 
30 | Cn1c(Nc2cc(C(C)(C)C)on2)nc2cc(Nc3ccnc(Nc4cccc(CS(C)(=O)=O)c4)n3)ccc21 [TCMDC-141893] | 24.31 | 
31 | CCOc1ncccc1CN1CCC(N2CCc3cc(NC(=O)c4cc(C)on4)ccc32)C1 (stereo not shown) [TCMDC-135086] | -27.43 | 
32 | FC(F)(F)c1ccc2nc(-c3cccc(-c4cccc(CNCCN5CCNCC5)c4)c3)[nH]c2c1 [TCMDC-132871] | 79.56 | 
33 | O=C(/C=C/c1ccc(Cl)c(Cl)c1)NCCCCCN1CCCC(C(=O)Nc2cccc(Cl)c2)C1 (stereo not drawn) [TCMDC-136122] | -10.14 | 
34 | CN(C)CCCOc1ccc(CN2CC[C@H](NC(=O)c3ccc(Cl)c(Cl)c3)C2)cc1Cl [TCMDC-140272] | 19.07 | 
35 | Nc1cc(C(F)(F)F)ccc1Cl [TCMDC-123950] | 13.58 | 
36 | COc1ccc(CNCc2cccc(-c3ccc(-c4nc5cccc(C)c5[nH]4)s3)c2)cc1.O=C(O)C(F)(F)F [TCMDC-132722] | 2.559 | 
37 | COc1ccc(NC(=O)NC2CCN(CCCOc3cc(C)nc4ccccc34)CC2)cc1OC [TCMDC-136281] | 77.42 | 
38 | COc1ccc2nccc([C@@H](O)CN3CCC(NCCOc4ccc(F)cc4F)CC3)c2c1 [TCMDC-140645] | 94.72 | 
39 | Cc1cccc2[nH]c(-c3cccc(-c4ccc(NC(=O)Nc5ccc(Cl)c(Cl)c5)cc4)c3)nc12 [TCMDC-133275] | -0.4815 | 
40 | c1ccc(CCNc2ccnc(Nc3ccc4cn[nH]c4c3)n2)cc1 [TCMDC-136880] | 16.88 | 
41 | COc1ccc(-c2ccccc2)cc1NC(=S)NC1CCC(CN2CCC(c3c[nH]c4ccccc34)CC2)CC1 (stereo not shown) [TCMDC-140200] |  | 105.5
42 | C/C(=C\C(=O)NC1CC1)c1ccccc1OCc1ccccc1 [TCMDC-137859] | -0.1612 | 
43 | CC(C)c1ccc(CN(C)CCCCNC(=O)c2ccc(NC(=O)c3ccc(Cl)cc3)cc2)cc1 [TCMDC-138505] | 20.72 | 
44 | NC(Cc1ccc(Cl)cc1)=NCCN1CCCCCC1 [TCMDC-137727] | 39.5 | 
45 | O=C(NCCCCN1CCC(c2ccc3c(c2OCCN2CCCC2)CCCC3)CC1)c1ccc(-c2ccc(C(F)(F)F)cc2)cc1 [TCMDC-138768] | 107.4 | 
46 | O=C(Nc1ccc(-c2ccccc2)cc1)Nc1cccc(Cn2ncc(N3CCCNCC3)c(Cl)c2=O)c1 [TCMDC-141923] | 12.88 | 

Row | SMILES | % Inhibition [%] | % Inhibition (% Inhibition) [%]
47 | Cc1ccc(C(=O)Nc2cccc(-c3ccc(N4CCN(C)CC4)nn3)c2)cc1[N+](=O)[O-] [TCMDC-124931] | 60.61 | 
48 | O=c1cc(N2CCCNCC2)c(Cl)nn1Cc1ccc(NS(=O)(=O)c2ccc(Oc3ccccc3)cc2)cc1 [TCMDC-141692] | 2.781 | 
49 | CO/C(=C\C=C\c1cc2cc(Cl)c(Cl)cc2[nH]1)C(=O)NCCCN1CCCC[C@H]1C [TCMDC-139058] | 98.53 | 
50 | COc1ccc2ncc(F)c(CCN3CC4CCCC4(CNCc4ccc5c(n4)NC(=O)CS5)C3)c2n1 (stereo not shown) [TCMDC-136065] | 28.02 | 
51 | CC(CCc1ccccc1)NCC(O)c1ccc2c(c1)S(=O)(=O)c1ccccc1N2 (stereo not shown) [TCMDC-131254] | -29.84 | 
52 | CN1CCC(N2CCN(C(=O)c3cccc(-c4cccc(-c5nc6ccccc6[nH]5)c4)c3)CC2)CC1 [TCMDC-132312] | 7.191 | 
53 | O=C(/C=C/c1ccc(Cl)c(Cl)c1)NCCCCCCN1CCN(C(=O)Nc2ccc(F)c(Cl)c2)CC1 [TCMDC-135833] | -83.03 | 
54 | CC1(C)C2C=C(CN3CCC(NC(=O)Nc4ccc(Cl)c(Cl)c4)CC3)C1CC2 (stereo not drawn) [TCMDC-135871] | 38.53 | 
55 | C(=Cc1ccccc1)C=NNc1ccnc2ccccc12 [TCMDC-142061] | -65.55 | 
56 | COc1ccc(C(C(=O)NC2CCN(C[C@H](O)c3ccnc4ccc(OC)cc34)CC2)N2CCN(c3ccc(Cl)c(Cl)c3)CC2)cc1 (stereo partly drawn) [TCMDC-141101] | 14.7 | 
57 | COc1cc(NC(=O)/C=C/c2ccccc2OC(F)(F)F)cc(OCCN2CCCCC2)c1 [TCMDC-140931] | -34.24 | 
58 | COc1ccc(-c2ccc(NC(=O)c3ccc(C#N)cc3)cc2)cc1CN1CCN(C)CC1 [TCMDC-133336] | -18.08 | 
59 | O=C(Nc1ccc(N2CCN(c3ncccc3C(F)(F)F)CC2)nc1)c1cccs1 [TCMDC-125784] | 10.79 | 
60 | CC(C)(CNCc1ccc(F)c(F)c1)c1nc(-c2ccc(Cl)c(O)c2)c(-c2ccnc(N)n2)[nH]1 [TCMDC-141163] | -6.922 | 
61 | CC1(C)N=C(N)N=C(N)N1OCCc1ccc(N)cc1 [TCMDC-131632] | 14.77 | 
62 | COc1ccc(-c2ccccc2)cc1NC(=S)NC1CCC(CN2CCC(c3c[nH]c4ccccc34)CC2)CC1 (stereo not shown) [TCMDC-140182] |  | 85.27
63 | Oc1ccc(CCNc2nc(NCCCOc3ccccc3-c3ccc(F)cc3)nc(N3CCNCC3)n2)cc1 [TCMDC-134135] | 12.8 | 
64 | CCOc1ccc(-c2nonc2NC(=O)c2cccc(Cl)c2)cc1OCC [TCMDC-125200] | 91.59 | 
65 | CC[C@H]1CN2CC[C@@H]1C[C@H]2[C@H](O)c1cc(N2CCC(C(N)=O)CC2)nc2ccc(OC)cc12 [TCMDC-141441] | -22.84 | 
66 | CC(Oc1c(C2CCN(CCCCNC(=O)c3ccc(-c4ccc(Cl)cc4)cc3)CC2)ccc2c1CCCC2)C(N)=O (stereo not shown) [TCMDC-134653] | 65.96 | 
67 | COc1ccc(N2CCN(CCCCNC(=O)c3ccc(NC(=O)c4ccc(Cl)cc4)cc3)CC2)c(OC)c1 [TCMDC-138121] | -18.96 | 
